Structures are written as SMILES. Calls of active or inactive are those of the source. The calls were made as follows: active = hit-call score of the fitted dose curve at least 0.9, where 1 is the maximum; inactive = score below 0.9.

Read-out in this test: DNA damage-inducible transcript 3 (DDIT3), DDIT3 (gene 1649)
As to the kind of experiment: LTEA_HepaRG_DDIT3: Life Technologies and Expression Analysis (LTEA) Assay for DNA damage-inducible transcript 3 (DDIT3) using HepaRG (AID 2283488). The settings on record: mRNA level, 48 h; actives raise or lower the signal. The protocol:
LTEA_HepaRG is a cell based, multiplexed-readout assay that uses HepaRG, a human liver cell line, with measurements taken at 48 hours after chemical dosing on a 96-well plate.LTEA_HepaRG_DDIT3 is one of 102 assay component(s) measured in the LTEA HepaRG cell culture assay. It is a marker of Oxidative Stress.Data from the assay component LTEA_HepaRG_DDIT3 was analyzed into 1 endpoint. This assay endpoint, LTEA_HepaRG_DDIT3, was analyzed with bidirectional fitting relative to DMSO as the negative control and baseline of activity. Using a type of inducible reporter, measures of mRNA induction for gain or loss-of-signal activity can be used to understand regulation of transcription factor activity. To generalize the intended target to other relatable targets, this assay endpoint is annotated to the dna binding intended target family, where the subfamily is basic leucine zipper.
A total of 1060 chemcials from the ToxCast library were tested in eight-point concentration-response experiments. Cell culture and cytotoxicity assays were conducted at Thermo Fisher Scientific's Custom Services facility (Madison, WI). A single lot of human HepaRG cells (Thermo Fisher Scientific, Frederick, MD) was used for the cell culture experiments. 96-well format collagen type I coated plates of human HepaRG cells were prepared using established methods. Briefly, cryopreserved HepaRG cells were thawed, plated at a density of approximately 100,000 cells/well in HepaRG Thaw, Plate, and General Purpose media (HPRG770, Thermo Fisher Scientific), and incubated for 48 hours. 0.5% DMSO was selected as vehicle control to balance the requisite need of DMSO in HepaRG cultures to maintain differentiation (for example, baseline metabolism, proportions of hepatocytes vs. cholangiocytes), while enabling further hepatic receptor pathway activation (for example, PXR and CAR) in response to chemical exposure. 48 hours after plating, the culture medium was replaced with HepaRG Serum-Free Incudtion Media. Cells were exposed to each test chemical in duplicate and maintained in CO2 incubators for another 48 hours. Chemical plates were thawed to room temperature and 200x concentrations of treatment groups were prepared. 8-point conentration-reponse curves were made with the highest exposure at 100 uM, followed by half-log dilutions, all in 0.5% DMSO. Each test plate contained variouse controls, induction positive controls (1mM phenobarbital), cytotoxicity positive controls ([…] aflatoxin B1), vehicle controls (0.5% DMSO), and total lysis controls (0.5% DMSO). Cell morphology images were taken using an Essen IncuCyte FLR automated microscope, with six 96-well plates imaged in about 24 minutes. Images were captured and exported and JPEG files. Spent culture media was transfered to black-well plates for the LDH assay, and remaining media was sorted at -80 C for later use. Cells were treated with RLT buffer and frozen until shipped for gene expression analysis. Total RNA was isolated from the cell suspension in 75 uL of Buffer RLT (Qiagen, Germantown, MD 20874) by Quintiles/Expression Analysis (Durham, NC) using a custom isolation procedure. Total RNA from each plate well was transferred to a preamplification plate. Fluidigm's 96.96 Dynamic ArrayTM (Fluidigm, Amsterdam, the Netherlands) technology was used for gene expression analyses by quantitative reverse transcription polymerase chain reaction (qRT-PCR, performed by Quintiles/Expression Analysis, Durham, NC)89. Standard TaqManTM Assays (Applied Biosystems/ThermoFisher Scientific, Foster City, CA) were used to assess the expression of 93 genes selected based on their selectivity and sensitivity to important hepatic receptors known to be modulated by environmental chemicals; importance in human hepatocyte functionality; and hepatotoxicity. […]
Turning to `Cc1ccc(N)cc1O`, the call was inactive.
The same measure, in the same setting: the value for `CC/C(=C\C(=N/O)C(N)=O)C(C)[N+](=O)[O-]` (stereo not given) was “inactive”.
In general, AC50 refers to the concentration giving half of the maximal activity seen. As to `CCOc1cccc(-n2cc(C(=O)N3CCN(c4cc(C(=O)O)c5ccccc5c4)CC3)nc2-c2ccc(C)cc2)c1`, the AC50 was 12.4 µM (active).
Turning to `COCCOc1cc2cc(C(=O)NC3CCN(C(C)C)CC3)n(CC(=O)Nc3ccc(Cl)cn3)c2cn1`, the molecule was classed as inactive.
Still for that read-out and setting: the value for `O=C(O)CC(O)C(=O)O` (stereo not given) was “inactive”; that for `CCC(C)(C)C(=O)O[C@H]1C[C@@H](C)C=C2C=C[C@H](C)[C@H](CC[C@@H]3C[C@@H](O)CC(=O)O3)[C@H]21` was “inactive”.
Regarding `CC(C)=CCC/C(C)=C\CO`, the molecule was called inactive.
On to `CCN(C(=O)c1cc(C)cc(OC[C@H](C)Nc2ccncc2)c1)C(C)C`, for which the AC50 is 48 µM (active).
As to `O=C(OC[C@H]1O[C@@H](OC(=O)c2cc(O)c(O)c(OC(=O)c3cc(O)c(O)c(O)c3)c2)[C@H](OC(=O)c2cc(O)c(O)c(OC(=O)c3cc(O)c(O)c(O)c3)c2)[C@@H](OC(=O)c2cc(O)c(O)c(OC(=O)c3cc(O)c(O)c(O)c3)c2)[C@@H]1OC(=O)c1cc(O)c(O)c(OC(=O)c2cc(O)c(O)c(O)c2)c1)c1cc(O)c(O)c(OC(=O)c2cc(O)c(O)c(O)c2)c1`, the concentration at half-maximal activity (AC50) is 4.58 µM (active).
Regarding `CCCCCCCCO`, the call was inactive.
For `C1=CCCC=CCCC=CCC1`, the molecule was classed as inactive.
Still for that read-out and setting: the value for `O=C(O)CCN(C1(C(=O)NO)CCCC1)S(=O)(=O)c1ccc(Oc2ccc(F)cc2)cc1` was “inactive”.
Consider `CCCC(=O)OCC`, for which the molecule was called inactive.
Same read-out and setting: the value for `CC(C)=CCCC(C)=CC=O` was “inactive”; that for `CC(C)CC(C)(O)C#CC(C)(O)CC(C)C` (stereo not given) was “inactive”; that for `CCOC(=O)CC(CC(=O)OCC)(OC(C)=O)C(=O)OCC` was “inactive”.
In the case of `CCCCCCc1ccc(O)cc1O`, the molecule was called inactive.
As for `CN(C)c1ccc(N=NS(=O)(=O)O)cc1`, the outcome was inactive.
As to `CC(C)=CCC/C(C)=C/CO`, the call was inactive.
As for `COC(=O)c1ccccc1O`, the call was inactive.
With `CNS(=O)(=O)c1cc(C(=O)N2CCC(CCN3C4CCC3CC(n3c(C)nc5ccccc53)C4)(c3cccc(F)c3)CC2)c(Cl)cc1F` (stereo not given), the concentration at half-maximal activity (AC50) is 29 µM (active).
For the molecule `COc1cccc(-c2ccc(/C=C\CN3CCCCCC3)cc2Cl)c1`, the AC50 is 79.4 µM (active).
As for `O=C(O)c1cccc(N(Cc2cccnc2)c2ccc(OC(F)F)c(OC(F)F)c2)c1`, the outcome was inactive.
As to `Cn1cnc([N+](=O)[O-])c1Sc1ncnc2nc[nH]c12`, the AC50 was 9.59 µM (active).
In the case of `CCOCCO`, the result was inactive.
Turning to `C=CC(=C)CCC=C(C)C`, the call was inactive.
As for `O=C(CCCCCCCCc1cccnc1)N1CCC(C=C(c2ccccc2)c2ccccc2)CC1`, the AC50 was 22.1 µM (active).
Regarding `Cc1c(-c2cccnc2)c2ccccc2n1CCCCC(=O)O`, the molecule was classed as inactive.
Regarding `Oc1ccc2c(c1)-c1ccccc1C2`, the molecule was classed as inactive.
Regarding `CCc1cc(SCc2sc(-c3ccc(C(F)(F)F)cc3)nc2CN2CCN(c3ccc(OC)cc3)CC2)ccc1OCC(=O)O`, the half-maximal activity concentration (AC50) is 3.85 µM (active).
Same read-out and setting: for `COc1ccc2sc(C(=O)Nc3nnn[nH]3)c(OC(C)C)c2c1` the value was 13.2 µM (active).
With `CNCc1ccc(NC(=O)c2c[nH]c3c2C(=O)CCC3)cc1`, the result was inactive.
For the molecule `COc1ccc(-n2nc(C(F)F)cc2-c2ccc(S(C)=O)cc2)cc1` (stereo not given), the call was inactive.
Regarding `O=C1OC(=O)C2C3C=CC(C3)C12` (stereo not given), the molecule was classed as inactive.
For the molecule `Nc1cccc(N)c1`, the outcome was inactive.
`O=C1CCC(N2C(=O)c3ccccc3C2=O)C(=O)N1` (stereo not given): the molecule was classed as inactive.
Consider `O=c1[nH]c2ccc(S(=O)CCN3CCC(Cc4ccc(F)cc4)CC3)cc2o1` (stereo not given), for which the AC50 is 50 µM (active).
For `CC1=CC(=O)CC(C)(C)C1`, the outcome was inactive.
For the molecule `O=C(O)c1cccc(Oc2ccccc2)c1`, the molecule was called inactive.
With `CCNc1ccccc1`, the molecule was called inactive.

The record behind these values is PubChem BioAssay (EPA / NIEHS).
